# Source: PubChem BioAssay (NCATS)
# Results filed as inconclusive are left out. Entries that show only a call come without a potency. Calls of active or inactive are those of the source. Unless noted, calls come from the whole dose curve; as a rule, active = well fitted curve in the direction sought with a large enough effect; inconclusive = small, poorly fitted or top-dose-only effect, or another doubt; inactive = no such curve, though single readings can be large; an effect the other way counts as inactive or inconclusive. Peptide text beside a SMILES is read from it.
# What was measured:
# [1] = Cell Viability - LYMP2-001 (AID 921);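 note: cells exposed to compound for 24 h at 37 °C; nearly all actives have a fitted effect of over 70% in size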; note: potency is the fitted concentration of half-maximal effect
# Outline: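 CellTiter-Glo luminescence (intracellular ATP) after 24 hr compound exposure at 37 C, 2500 lymphoblastoid cells/well in complete medium. AC50 fitted with standard Hill equation; tetraoctylammonium bromide positive control.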
# [2] = Confirmation and Secondary Assay for Modulators of Hemoglobin Beta Chain Splicing at IVS2 705 locus (AID 930);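 note: GFP fluorescence per well restored by corrected splicing of the IVS2-705 intron in EGFP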; note: potency is the fitted concentration of half-maximal effect
# Outline: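 Assay measures total GFP intensity per well in HeLa EGFP-705 cells after 2 days with compound; mis-splicing normally truncates EGFP, so fluorescence indicates corrected splicing.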
# [3] = MultiTox-Fluor Cytotoxicity Assay - LYMP1-001 - Dead Cells (AID 946);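 note: cells exposed to compound for 16 h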; note: potency is the fitted concentration of half-maximal effect
# Outline: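 AC50 from Hill fit of concentration-response; data normalized to DMSO (basal) and 15 uM tetraoctylammonium bromide (100%). LYMP1-001 lymphoblastoid cells, 2500/well, 16 hr compound at 37 C; dead-cell protease fluorescence, Ex/Em 485/520.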
# [4] = MultiTox-Fluor Cytotoxicity Assay - LYMP1-001 - Live Cells (AID 947); note: potency is the fitted concentration of half-maximal effect
# [5] = Cell Viability - LYMP1-002 - Assay at 16 hr (AID 948); note: potency is the fitted concentration of half-maximal effect
# Outline: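 LYMP1-002 human lymphoblastoid cells, 2500/well; 5 hr 37 C; cpd 16 hr 37 C; CellTiter-Glo 30 min RT; luminescence (ATP). Concentration-response, Hill-fit AC50. Pos ctrl tetraoctylammonium bromide.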
# [6] = qHTS Assay for Identification of Small Molecule Agonists for Thrombopoietin (TPO) Signaling Pathway (AID 917); note: potency is the fitted concentration of half-maximal effect
# Outline: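 Activators of TPO signaling were sought in murine Ba/F3 cells transfected with the human receptor, using a luciferase gene driven by the Glycoprotein IIb promoter; 24-hr compound exposure at 37 C alongside 26 pM TPO, in IL-3-free medium.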
# [7] = molecular target: Pyruvate kinase (Leishmania mexicana) (UniProt Q27686); assay: qHTS Validation Assay for Inhibitors of Leishmania Mexicana Pyruvate Kinase (AID 945); note: potency is the fitted concentration of half-maximal effect
# Chain of Pyruvate kinase (Leishmania mexicana) (Q27686 2-499 E452W): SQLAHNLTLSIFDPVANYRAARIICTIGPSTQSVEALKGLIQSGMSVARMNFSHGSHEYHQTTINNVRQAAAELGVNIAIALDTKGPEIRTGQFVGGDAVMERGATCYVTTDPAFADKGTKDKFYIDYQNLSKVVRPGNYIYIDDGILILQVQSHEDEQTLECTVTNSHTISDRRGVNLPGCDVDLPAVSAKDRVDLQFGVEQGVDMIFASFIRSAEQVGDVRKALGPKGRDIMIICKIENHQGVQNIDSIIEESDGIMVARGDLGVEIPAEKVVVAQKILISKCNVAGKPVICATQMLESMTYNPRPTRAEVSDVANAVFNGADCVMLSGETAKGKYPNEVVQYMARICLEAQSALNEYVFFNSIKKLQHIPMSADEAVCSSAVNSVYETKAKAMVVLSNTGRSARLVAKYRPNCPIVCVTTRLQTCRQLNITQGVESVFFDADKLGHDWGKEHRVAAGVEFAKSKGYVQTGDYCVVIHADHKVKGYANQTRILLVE
# Outline: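 Pyruvate kinase activity of E451W LmPYK (0.2 nM) was followed as ATP output after 1 h at room temperature with 0.5 mM PEP and 0.1 mM ADP, detected by PKLight luminescence.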
# [8] = qHTS Assay for Identification of Small Molecule Antagonists for Thrombopoietin (TPO) Signaling Pathway (AID 918); conditions: TPO-dependent cell signaling reporter, antagonist mode; note: potency is the fitted concentration of half-maximal effect; nearly all actives have a fitted effect of over 60% in size
# Outline: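 First, Ba/F3 reporter cells expressing human TPO receptor were held overnight without IL-3. Next, compound and 26 pM TPO were added. After 24 hrs incubation at 37 C, luciferase luminescence under the Glycoprotein IIb promoter was recorded.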
# [9] = molecular target: Muscarinic acetylcholine receptor M1 (Rattus norvegicus) (UniProt P08482); assay: qHTS Assay for Antagonists of Acetylcholine Muscarinic M1 Receptor: Kinetic Measurement of Intracellular Calcium Response (AID 943); note: nearly all actives have a fitted effect of over 75% in size; note: potency is the fitted concentration of half-maximal effect
# Chain of Muscarinic acetylcholine receptor M1 (Rattus norvegicus) (P08482 whole entry, looked up): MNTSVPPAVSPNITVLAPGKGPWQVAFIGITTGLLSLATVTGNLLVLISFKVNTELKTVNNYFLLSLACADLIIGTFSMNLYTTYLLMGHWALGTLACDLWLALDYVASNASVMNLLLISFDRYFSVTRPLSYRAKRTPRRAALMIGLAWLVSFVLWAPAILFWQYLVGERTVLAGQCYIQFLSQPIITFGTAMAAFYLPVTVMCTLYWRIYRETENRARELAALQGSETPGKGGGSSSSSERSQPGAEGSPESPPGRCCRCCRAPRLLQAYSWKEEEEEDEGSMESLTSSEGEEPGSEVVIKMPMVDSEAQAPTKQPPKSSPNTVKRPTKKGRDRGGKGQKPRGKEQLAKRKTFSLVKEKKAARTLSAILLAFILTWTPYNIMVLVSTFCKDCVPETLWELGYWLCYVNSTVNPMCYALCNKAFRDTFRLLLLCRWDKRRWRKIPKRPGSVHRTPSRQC
# Outline: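 Intracellular calcium flux, recorded with Fluo-4 in a kinetic plate reader, served as signal; the response to carbachol at EC80 (100 nM final) was taken as maximal over minimal fluorescence after a 10 min compound pre-incubation in rat M1-CHO cells.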
# [10] = qHTS Assay for Identification of Small Molecule Agonists for NFkB Signaling Pathway (AID 928; calls by dose curve); conditions: NFkB beta-lactamase reporter cells, blue/green ratio
# Procedure: NIH Molecular Libraries Screening Centers Network [MLSCN]
# NIH Chemical Genomics Center [NCGC]
# The TNF alpha/NFkB signaling pathway was assayed in NFkB-bla cells (Invitrogen), a ME-180 cervical carcinoma line containing a stably integrated beta-lactamase reporter gene controlled by a NFkB response element. […] The assay was screened at the EC50 of TNF alpha activation to identify activators of TNF alpha/NFkB signaling.
# NCGC Assay Protocol Summary:
# Cells were trypsinized, washed in assay medium (AM, OPTI MEM with 0.5% fetal bovine serum, 0.1 mM nonessential amino acids, 1 mM sodium pyruvate, 10mM HEPES pH 7.3, 100U/ml penicillin, and 100 ug/ml streptomycin) and plated at 1000 cells/5 uL/well into black clear-bottom 1536 well plates. After an overnight incubation at 37 C and 5% CO2, 23 nL of compound were delivered by a pin tool, 1 uL of TNF alpha (10 pM final concentration in AM) was added and plates were incubated at 37 C for 5 hrs. One uL of LiveBLAzerTM detector mix (Invitrogen) was added, the plates incubated at room temperature for 2 hrs, and fluorescence intensity at 460 and 530 nm emission was measured at 405 nm excitation by an Envision (Perkin Elmer).
smiles,measurement,setting,value
COc1c2occc2cc2ccc(=O)oc12,Potency,[1],inactive
same,Potency,[2],inactive
same,Potency,[3],inactive
same,Potency,[4],inactive
same,Potency,[5],inactive
Cc1c(OCC(F)(F)F)ccnc1CS(=O)c1nc2ccccc2[nH]1 (stereo not drawn),Potency,[6],inactive
same,Potency,[2],inactive
same,Potency,[7],inactive
CCN(CC)C(=S)SSC(=S)N(CC)CC,Potency,[8],0.398 µM (active)
same,Potency,[2],inactive
Cc1cccc(C#Cc2ccccc2)n1,Potency,[6],1 µM (active)
same,Potency,[7],15.8 µM (active)
O=c1c(O)c(-c2cc(O)c(O)c(O)c2)oc2cc(O)cc(O)c12,Potency,[8],10 µM (active)
same,Potency,[9],inactive
same,Potency,[7],inactive
CC(=O)Nc1ccc(O)cc1,Potency,[1],inactive
same,Potency,[3],inactive
same,Potency,[4],inactive
same,Potency,[5],inactive
NC(=NCc1ccccc1)NC(=O)c1nc(Cl)c(N)nc1N,Potency,[6],12.6 µM (active)
same,Potency,[2],inactive
same,Potency,[7],inactive
COc1ccc2cc([C@H](C)C(=O)O)ccc2c1,Potency,[6],inactive
same,Potency,[7],inactive
Nc1nc(OCc2ccccc2)c2[nH]cnc2n1,Potency,[6],inactive
same,Potency,[9],inactive
same,Potency,[7],inactive
c1ccc2[nH]c(-c3cscn3)nc2c1,Potency,[1],inactive
same,Potency,[2],inactive
same,Potency,[3],inactive
same,Potency,[4],inactive
same,Potency,[5],inactive
CN(C)c1ccc2nc3ccc(=[N+](C)C)cc-3sc2c1,Potency,[1],10 µM (active)
same,Potency,[3],10 µM (active)
same,Potency,[4],10 µM (active)
same,Potency,[5],12.6 µM (active)
Cc1nc2n(c(=O)c1CCN1CCC(c3noc4cc(F)ccc34)CC1)CCCC2,Potency,[6],inactive
same,Potency,[7],inactive
CC1(C)NC(=O)N(c2ccc([N+](=O)[O-])c(C(F)(F)F)c2)C1=O,Potency,[6],inactive
same,Potency,[2],inactive
same,Potency,[7],inactive
O=C(CCc1ccc(O)cc1)c1c(O)cc(O)cc1O,Potency,[6],inactive
same,Potency,[2],inactive
same,Potency,[9],inactive
same,Potency,[7],inactive
CNC[C@H](O)c1ccc(O)c(O)c1,Potency,[6],inactive
same,Potency,[7],inactive
NS(=O)(=O)c1cc(C(=O)O)c(NCc2ccco2)cc1Cl,Potency,[1],inactive
same,Potency,[2],inactive
same,Potency,[3],inactive
same,Potency,[4],inactive
same,Potency,[5],inactive
C[C@H](Cc1ccc(O)c(O)c1)[C@@H](C)Cc1ccc(O)c(O)c1,Potency,[8],5.01 µM (active)
same,Potency,[7],inactive
O=Nc1c(-c2c(O)[nH]c3cc(Br)ccc23)[nH]c2ccccc12,Potency,[6],0.251 µM (active)
same,Potency,[9],0.1 µM (active)
NCCCCNCCCN,Potency,[8],6.31 µM (active)
same,Potency,[2],inactive
same,Potency,[9],inactive
same,Potency,[7],inactive
NNc1nncc2ccccc12,Potency,[6],0.0398 µM (active)
same,Potency,[2],inactive
O=c1cc(N2CCOCC2)oc2c(-c3ccccc3)cccc12,Potency,[10],7.08 µM (active)
same,Potency,[7],inactive
Cc1ccc(C)c(OCCCC(C)(C)C(=O)O)c1,Potency,[1],inactive
same,Potency,[2],inactive
same,Potency,[3],inactive
same,Potency,[4],inactive
same,Potency,[5],inactive
CS(=O)(=O)OCCCCOS(C)(=O)=O,Potency,[1],inactive
same,Potency,[2],inactive
same,Potency,[3],inactive
same,Potency,[4],inactive
same,Potency,[5],inactive
CCCc1cc(=O)[nH]c(=S)[nH]1,Potency,[1],inactive
same,Potency,[2],inactive
same,Potency,[3],inactive
same,Potency,[4],inactive
same,Potency,[5],inactive
O=C(O)c1cccnc1Nc1cccc(C(F)(F)F)c1,Potency,[6],inactive
same,Potency,[2],inactive
same,Potency,[7],inactive
Nc1cc(C(Cl)=C(Cl)Cl)c(S(N)(=O)=O)cc1S(N)(=O)=O,Potency,[2],inactive
COC(=O)[C@H](Cc1ccccc1)NC(=O)[C@@H](N)CC(=O)O (H-Asp-Phe-OMe),Potency,[1],inactive
same,Potency,[3],inactive
same,Potency,[4],inactive
same,Potency,[5],inactive
CCc1nc(N)nc(N)c1-c1ccc(Cl)cc1,Potency,[1],inactive
same,Potency,[2],inactive
same,Potency,[3],inactive
same,Potency,[4],inactive
same,Potency,[5],inactive
COc1ccccc1N1CCN(CCN(C(=O)C2CCCCC2)c2ccccn2)CC1,Potency,[6],inactive
same,Potency,[9],inactive
same,Potency,[7],inactive
CC(C)c1ccc2c(c1)c(SC(C)(C)C)c(CC(C)(C)C(=O)O)n2Cc1ccc(Cl)cc1,Potency,[7],inactive
Nc1nc(Cl)nc2c1ncn2[C@H]1C[C@H](O)[C@@H](CO)O1,Potency,[2],inactive
Cc1cc(O)c2c(c1)C(=O)c1cc(O)cc(O)c1C2=O,Potency,[9],inactive
same,Potency,[7],inactive
same,Potency,[3],inactive
same,Potency,[5],inactive
O=c1oc2cc(O)ccc2s1,Potency,[2],inactive
CCCCC(CC)COC(=O)C(C#N)=C(c1ccccc1)c1ccccc1 (stereo not drawn),Potency,[3],inactive
same,Potency,[4],inactive
same,Potency,[5],inactive
Cc1cc(C2CCCCC2)n(O)c(=O)c1,Potency,[2],inactive
O=C1c2ccccc2-c2n[nH]c3cccc1c23,Potency,[9],inactive
same,Potency,[7],inactive
O=c1c(O)c(-c2ccc(O)cc2O)oc2cc(O)cc(O)c12,Potency,[2],inactive
same,Potency,[7],inactive
O=C(O)c1cc(=O)c2c(OCC(O)COc3cccc4oc(C(=O)O)cc(=O)c34)cccc2o1,Potency,[2],inactive
Cc1ncc([N+](=O)[O-])n1CC(C)O (stereo not drawn),Potency,[2],inactive
CN1C(C(=O)Nc2ccccn2)=C(O)c2sccc2S1(=O)=O,Potency,[2],inactive
O=C(NC(Cc1cc(=O)[nH]c2ccccc12)C(=O)O)c1ccc(Cl)cc1 (stereo not drawn),Potency,[2],inactive
Cc1cc2c(s1)Nc1ccccc1N=C2N1CCN(C)CC1,Potency,[2],inactive
CC1Cc2ccccc2N1NC(=O)c1ccc(Cl)c(S(N)(=O)=O)c1 (stereo not drawn),Potency,[2],inactive
CN(C)CCc1c[nH]c2ccc(Cn3cncn3)cc12,Potency,[2],inactive
S=c1nc[nH]c2nc[nH]c12,Potency,[2],6.31 µM (active)
O=c1ccc2ccc(O)c(O)c2o1,Potency,[9],inactive
same,Potency,[7],inactive
CN1CCC(=C2c3ccccc3CCc3sccc32)CC1,Potency,[2],inactive
Nc1ccc(S(N)(=O)=O)cc1,Potency,[2],inactive
same,Potency,[3],inactive
same,Potency,[4],inactive
same,Potency,[5],inactive
CC(=O)N1CCN(c2ccc(OC[C@H]3CO[C@](Cn4ccnc4)(c4ccc(Cl)cc4Cl)O3)cc2)CC1,Potency,[7],inactive
CCCOc1ccc2nc(NC(=O)OC)[nH]c2c1,Potency,[2],inactive
O=C(O)c1cn(-c2ccc(F)cc2)c2cc(N3CCNCC3)c(F)cc2c1=O,Potency,[2],inactive
Cc1cc2cc3c(C)cc(=O)oc3c(C)c2o1,Potency,[2],inactive
O=C(c1ccccc1)c1ccc2n1CCC2C(=O)O (stereo not drawn),Potency,[2],inactive
Cc1ccc(S(=O)(=O)NC(=O)NN2CC3CCCC3C2)cc1 (stereo not drawn),Potency,[2],inactive
CC1(C)C(=O)N(CCN2CCC(C(=O)c3ccc(F)cc3)CC2)c2ccccc21,Potency,[7],inactive
Oc1ccc(-c2nc(-c3ccc(F)cc3)c(-c3ccncc3)[nH]2)cc1,Potency,[9],inactive
same,Potency,[7],inactive
O=C1NC(=O)C(c2ccccc2[N+](=O)[O-])=C1Nc1ccc(O)c(Cl)c1,Potency,[9],inactive
same,Potency,[7],inactive
Cc1cccc(CN2CCN(C(c3ccccc3)c3ccc(Cl)cc3)CC2)c1 (stereo not drawn),Potency,[2],inactive
CCN(CCO)CCCC(C)Nc1ccnc2cc(Cl)ccc12 (stereo not drawn),Potency,[2],inactive
